Data from PubChem BioAssay (NCATS).
Records with an inconclusive call do not appear. Activity calls are given as the source filed them. Unless noted, calls come from the whole dose curve; as a rule, active = well fitted curve in the direction sought with a large enough effect; inconclusive = small, poorly fitted or top-dose-only effect, or another doubt; inactive = no such curve, though single readings can be large; an effect the other way counts as inactive or inconclusive.

What was measured:
[1] = test system: Zika virus NS2B-NS3 protease (linked construct); assay: Primary screen NINDS Rhodamine qHTS for Zika virus inhibitors (AID 1347160); note: nearly all actives have a fitted effect of over 55% in size; note: potency is the fitted concentration of half-maximal effect
In short: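 Each compound, titrated, sat 15 min with 25 nM linked protease before 1.5 microM Rhodamine110 substrate went in. Fluorescence gain over the next 15 min, in pH 8.0 Tris with Tween 20, gave Hill-fitted curves.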

[2] = OV-KATE Cancer Cell Toxicity qHTS against the NCATS CANVASS Library (AID 1347345); note: potency is the fitted concentration of half-maximal effect
In short: (§1)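 ATP content after 72 h treatment, detected by CellTiter-Glo luminescence (15min room-temperature development), reflects cell viability. Wells contained 1000 cells and received compounds at 11 concentrations.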

[3] = HPAF-II Cancer Cell Toxicity qHTS against the NCATS CANVASS Library (AID 1347346); note: nearly all actives have a fitted effect of over 55% in size; note: potency is the fitted concentration of half-maximal effect
In short: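 1000 HPAF-II cells/well; 4 h pre-incubation; 11-pnt compound titration; 72 h, 37 degrees C/5% CO2; CellTiter-Glo, 15 min RT; luminescence read.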

[4] = OV-SAHO Cancer Cell Toxicity qHTS against the NCATS CANVASS Library (AID 1347348); note: nearly all actives have a fitted effect of over 55% in size; note: potency is the fitted concentration of half-maximal effect
In short: as §1

[5] = Panc-1005 Cancer Cell Toxicity qHTS against the NCATS CANVASS Library (AID 1347349); note: nearly all actives have a fitted effect of over 60% in size; note: potency is the fitted concentration of half-maximal effect
In short: as §1

[6] = U-118MG Cancer Cell Toxicity qHTS against the NCATS CANVASS Library (AID 1347351); note: potency is the fitted concentration of half-maximal effect
In short: as §1

[7] = COV-362 Cancer Cell Toxicity qHTS against the NCATS CANVASS Library (AID 1347352); note: potency is the fitted concentration of half-maximal effect
In short: (§2)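 1000 cells/well, 4 h pre-incubation 37 °C/5% CO2; 11-pnt titration; 72 h; CellTiter-Glo 15 min RT, luminescence.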

[8] = UWB1.289-WTBRCA1 Cancer Cell Toxicity qHTS against the NCATS CANVASS Library (AID 1347354); note: potency is the fitted concentration of half-maximal effect
In short: as §2

[9] = HEK293 24hr Apoptosis Induction qHTS against the NCATS CANVASS Library (AID 1347359)
In short: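 Caspase-3/7 activation measured as luminescence from the DEVD-based Caspase-Glo reagent, 15 min at room temperature, following 24-hour compound treatment of HEK293 cells.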

[10] = target: Glucocorticoid receptor (Homo sapiens) (UniProt P04150); assay: GR-GFP Redistribution (AID 450;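 active = compounds whose dose series gives a full or clear partial fitted curve of increased nuclear translocation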; note: potency is the fitted concentration of half-maximal effect); details: U2OS GR-GFP nuclear translocation, laser cytometry, 2 h
Glucocorticoid receptor (Homo sapiens), sequence (P04150 whole entry, looked up, the tested form may be a part): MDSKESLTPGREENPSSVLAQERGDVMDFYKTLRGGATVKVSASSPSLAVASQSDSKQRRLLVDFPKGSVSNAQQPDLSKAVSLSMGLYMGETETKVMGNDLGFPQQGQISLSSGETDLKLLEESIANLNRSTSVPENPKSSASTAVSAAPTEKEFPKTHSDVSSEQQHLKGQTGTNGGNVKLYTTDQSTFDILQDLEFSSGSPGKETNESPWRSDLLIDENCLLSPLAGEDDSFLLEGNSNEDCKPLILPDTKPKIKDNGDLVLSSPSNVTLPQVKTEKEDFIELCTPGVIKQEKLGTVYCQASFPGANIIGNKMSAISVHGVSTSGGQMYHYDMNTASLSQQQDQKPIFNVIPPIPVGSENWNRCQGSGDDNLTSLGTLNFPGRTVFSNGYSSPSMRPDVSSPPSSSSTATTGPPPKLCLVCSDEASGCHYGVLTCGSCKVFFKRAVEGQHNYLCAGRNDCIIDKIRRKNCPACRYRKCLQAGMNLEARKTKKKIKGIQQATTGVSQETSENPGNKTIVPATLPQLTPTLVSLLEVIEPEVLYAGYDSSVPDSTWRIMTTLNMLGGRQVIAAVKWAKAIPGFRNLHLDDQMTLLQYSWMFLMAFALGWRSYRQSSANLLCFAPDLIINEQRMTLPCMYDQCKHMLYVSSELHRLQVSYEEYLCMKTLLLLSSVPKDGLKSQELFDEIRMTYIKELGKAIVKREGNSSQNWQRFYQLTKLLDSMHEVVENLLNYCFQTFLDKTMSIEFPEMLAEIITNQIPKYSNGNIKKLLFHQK

[11] = target: Mitogen-activated protein kinase 10 (Mus musculus) (UniProt Q61831); assay: JNK3 AlphaScreen Assay (AID 530; active = well fitted curve in either direction with a large enough effect, not every such curve was filed as active;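 note: kinase came from lysate of stimulated human HepG2 cells; signal reports phosphorylation of biotinylated GST-cJun 1-79 at Ser73 with 10 µM ATP; series mostly up to about 57 µM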)
In short: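 Kinase buffer: 20 mM Tris-HCl pH 7.6, 10 mM MgCl2, 1 mM DTT, 0.1 mM Na3VO4, 0.01% Tween-20; ATP 10 uM. Substrate biotin-GST-cJun(1-79), enzyme from activated HepG2 lysates. Detection by Ser73 phospho-antibody AlphaScreen.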

[12] = target: 3',5'-cyclic-AMP phosphodiesterase 4B (Homo sapiens) (UniProt Q07343); assay: qHTS Assay for Inhibitors of PDE-IV (AID 607; active = well fitted activation curve with a large enough effect in the main read-out, with a control signal flat, not every such curve was filed as active)
3',5'-cyclic-AMP phosphodiesterase 4B (Homo sapiens), sequence (Q07343 whole entry, looked up): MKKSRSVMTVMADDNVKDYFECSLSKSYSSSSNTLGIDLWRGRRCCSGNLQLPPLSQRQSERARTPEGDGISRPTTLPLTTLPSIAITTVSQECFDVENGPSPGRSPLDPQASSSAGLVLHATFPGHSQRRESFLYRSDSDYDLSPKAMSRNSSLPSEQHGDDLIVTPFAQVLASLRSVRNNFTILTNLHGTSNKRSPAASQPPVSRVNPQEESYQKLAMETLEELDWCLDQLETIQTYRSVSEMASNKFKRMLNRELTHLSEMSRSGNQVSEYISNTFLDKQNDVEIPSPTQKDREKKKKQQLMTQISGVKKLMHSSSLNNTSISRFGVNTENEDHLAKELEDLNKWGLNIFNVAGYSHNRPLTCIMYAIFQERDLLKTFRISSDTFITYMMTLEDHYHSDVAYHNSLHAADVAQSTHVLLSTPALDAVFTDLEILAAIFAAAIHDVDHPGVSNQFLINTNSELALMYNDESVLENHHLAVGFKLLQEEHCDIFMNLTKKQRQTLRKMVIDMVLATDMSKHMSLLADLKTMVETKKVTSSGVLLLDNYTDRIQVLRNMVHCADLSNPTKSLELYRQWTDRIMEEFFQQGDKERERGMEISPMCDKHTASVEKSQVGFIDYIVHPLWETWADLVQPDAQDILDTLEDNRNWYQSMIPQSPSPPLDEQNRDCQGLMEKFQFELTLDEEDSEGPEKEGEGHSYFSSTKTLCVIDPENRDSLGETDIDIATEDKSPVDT
In short: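 HEK293 ACTOne cells with CNG channel (1000/well), endogenous PDE4; membrane potential dye, compounds up to 22.9 uM final. Fluorescence Ex 535/Em 590; RO 20-1724 (100 uM final) as reference.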

[13] = target: Ubiquitin carboxyl-terminal hydrolase 1 (Homo sapiens) (UniProt O94782); assay: Inhibitors of USP1/UAF1: Pilot qHTS (AID 504865);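 note: rhodamine fluorescence freed from ubiquitin-rhodamine substrate followed over time; top concentration of the series differs between compounds; nearly all actives have a fitted effect of over 35% in size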
Ubiquitin carboxyl-terminal hydrolase 1 (Homo sapiens), sequence (O94782 whole entry, looked up): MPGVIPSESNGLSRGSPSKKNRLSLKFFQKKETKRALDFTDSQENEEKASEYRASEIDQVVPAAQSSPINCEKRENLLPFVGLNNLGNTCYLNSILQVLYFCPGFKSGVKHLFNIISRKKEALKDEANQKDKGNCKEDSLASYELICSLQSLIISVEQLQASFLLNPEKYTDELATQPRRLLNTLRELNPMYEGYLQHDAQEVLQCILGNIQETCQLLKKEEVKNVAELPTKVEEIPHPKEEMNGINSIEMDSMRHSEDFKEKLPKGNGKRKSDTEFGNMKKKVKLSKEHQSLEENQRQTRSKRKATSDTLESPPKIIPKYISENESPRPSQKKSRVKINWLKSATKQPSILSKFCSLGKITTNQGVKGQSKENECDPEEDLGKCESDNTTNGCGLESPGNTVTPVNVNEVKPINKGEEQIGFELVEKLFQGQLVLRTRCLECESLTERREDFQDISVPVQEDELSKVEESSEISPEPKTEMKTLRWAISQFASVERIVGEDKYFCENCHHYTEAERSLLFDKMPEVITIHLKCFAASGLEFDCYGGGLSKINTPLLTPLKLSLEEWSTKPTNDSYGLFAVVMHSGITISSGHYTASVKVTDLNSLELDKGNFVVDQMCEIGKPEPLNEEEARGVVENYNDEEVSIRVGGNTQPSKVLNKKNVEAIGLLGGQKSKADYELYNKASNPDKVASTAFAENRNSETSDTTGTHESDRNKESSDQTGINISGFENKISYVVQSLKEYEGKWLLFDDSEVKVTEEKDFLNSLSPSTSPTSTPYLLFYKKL
In short: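 Deubiquitinase activity followed as kinetic rhodamine fluorescence release from 150 nM Ub-Rho. 1 nM USP1/UAF1 with compound, after 15 min room-temperature preincubation, in HEPES pH 7.8 buffer containing TCEP, EDTA, BSA and Tween-20.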

[14] = target: DNA dC->dU-editing enzyme APOBEC-3G (Homo sapiens) (UniProt Q9HC16); assay: qHTS for inhibitors of Vif-A3G interactions: Validation (AID 588379)
DNA dC->dU-editing enzyme APOBEC-3G (Homo sapiens), sequence (Q9HC16 whole entry, looked up): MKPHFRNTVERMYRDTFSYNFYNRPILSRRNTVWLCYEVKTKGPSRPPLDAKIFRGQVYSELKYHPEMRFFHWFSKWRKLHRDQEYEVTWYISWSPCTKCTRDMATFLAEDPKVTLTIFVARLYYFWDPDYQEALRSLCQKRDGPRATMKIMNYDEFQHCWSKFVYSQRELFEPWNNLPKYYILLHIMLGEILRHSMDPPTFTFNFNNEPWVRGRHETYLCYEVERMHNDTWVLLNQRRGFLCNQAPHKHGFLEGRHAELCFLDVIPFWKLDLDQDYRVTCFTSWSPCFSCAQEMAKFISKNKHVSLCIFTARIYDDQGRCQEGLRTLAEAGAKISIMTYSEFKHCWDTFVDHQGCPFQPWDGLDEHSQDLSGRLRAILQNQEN
In short: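 Yellow fluorescence (Ex 488, Em 500-530) of Vif-coexpressing HeLa A3G-eYFP cells, scanned by Acumen cytometer, reports blocked A3G degradation. Cells plated at 700/well overnight at 37 deg C before compound addition, then a further overnight compound incubation at 37 deg C.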

[15] = test system: Zika virus NS2B-NS3 protease; assay: Primary screen GU AMC qHTS for Zika virus inhibitors (AID 1347154); note: nearly all actives have a fitted effect of over 70% in size
In short: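 Fluorogenic AMC-substrate cleavage by noncovalent NS2B-NS3 protease complex (25 nM, pH 8.0 Tris buffer with Tween 20) followed for 15 minutes at room temperature (~20% conversion). Percent inhibition from ex340/em450 signal change, fitted by 4-parameter Hill equation.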

[16] = target: Cytochrome P450 3A4 (Homo sapiens) (UniProt P08684); assay: qHTS Assay for Activators of Cytochrome P450 3A4 (AID 885); note: nearly all actives have a fitted effect of over 65% in size; note: potency is the fitted concentration of half-maximal effect
Cytochrome P450 3A4 (Homo sapiens), sequence (P08684 whole entry, looked up): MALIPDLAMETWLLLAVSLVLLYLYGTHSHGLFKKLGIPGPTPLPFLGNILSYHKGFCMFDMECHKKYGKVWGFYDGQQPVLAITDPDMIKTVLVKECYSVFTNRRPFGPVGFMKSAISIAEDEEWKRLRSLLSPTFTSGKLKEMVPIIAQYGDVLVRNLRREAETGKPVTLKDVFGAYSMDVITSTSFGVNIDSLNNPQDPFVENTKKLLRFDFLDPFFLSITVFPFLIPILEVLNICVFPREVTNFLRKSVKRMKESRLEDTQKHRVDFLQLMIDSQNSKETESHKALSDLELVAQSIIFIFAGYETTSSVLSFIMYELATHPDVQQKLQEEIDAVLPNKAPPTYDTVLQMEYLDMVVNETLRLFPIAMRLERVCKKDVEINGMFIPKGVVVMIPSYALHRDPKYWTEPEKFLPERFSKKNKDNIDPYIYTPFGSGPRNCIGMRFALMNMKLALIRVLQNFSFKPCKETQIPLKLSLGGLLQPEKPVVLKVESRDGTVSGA
In short: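 Human CYP3A4 dealkylates Luciferin-PPXE to luciferin, which luciferase detection converts to light. Substrate was at its KM (25uM), buffer 200mM KPO4, reaction 60 min at RT.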

[17] = target: Cytochrome P450 1A2 (Homo sapiens) (UniProt P05177); assay: p450-cyp1a2 (AID 410; calls by dose curve; note: potency is the fitted concentration of half-maximal effect)
Cytochrome P450 1A2 (Homo sapiens), sequence (P05177 whole entry, looked up): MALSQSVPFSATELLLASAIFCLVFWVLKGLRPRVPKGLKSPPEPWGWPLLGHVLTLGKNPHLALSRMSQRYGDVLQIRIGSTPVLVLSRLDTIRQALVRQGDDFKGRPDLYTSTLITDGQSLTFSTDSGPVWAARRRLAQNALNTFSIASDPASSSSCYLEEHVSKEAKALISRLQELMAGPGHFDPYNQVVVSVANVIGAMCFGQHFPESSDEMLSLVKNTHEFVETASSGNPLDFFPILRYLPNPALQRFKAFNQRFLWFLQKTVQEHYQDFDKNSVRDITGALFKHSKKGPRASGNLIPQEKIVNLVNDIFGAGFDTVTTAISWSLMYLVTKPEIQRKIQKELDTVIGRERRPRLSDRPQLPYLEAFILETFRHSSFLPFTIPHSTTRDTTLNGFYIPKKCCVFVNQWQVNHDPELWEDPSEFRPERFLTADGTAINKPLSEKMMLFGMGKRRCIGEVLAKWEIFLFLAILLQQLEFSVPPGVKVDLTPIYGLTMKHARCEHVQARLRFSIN
In short: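 20nM CYP1A2, 100uM Luciferin-ME (=Km), 100mM KPO4; cpd 10 min RT; +NADPH regen, 60 min RT; stop/detect 20 min; luminescence. Normalized to furafylline 57 uM = full inhibition.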

[18] = target: Glucocorticoid receptor (Homo sapiens) (UniProt P04150); assay: GR-EFC Redistribution (AID 451; calls by dose curve; note: potency is the fitted concentration of half-maximal effect); details: CHO-K1 GR-EFC translocation, beta-gal luminescence, 2 h
In short: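 Translocation of GR-ED fusion to nuclear EA restores b-gal, read by luminescence after 1 h room-temperature detection. Engineered CHO-K1 biosensor cells, 1,000/well, exposed 2 h at 37 C to titrations up to 46 uM final.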

Measured: Potency

CNCCc1ccc(O)cc1
inactive: [1] | [2] | [3] | [4] | [5] | [6] | [7] | [8] | [9]

CCN1C[C@]2(C)CC[C@@H](O)[C@]34C1[C@H](C[C@H]23)C12CCC(CC14)[C@](O)(CO)[C@H]2O (stereo partly specified)
inactive: [1] | [2] | [3] | [4] | [5] | [6] | [7] | [8] | [9]

CCC(=O)CCCCC[C@@H]1NC(=O)[C@H]2CCCCN2C(=O)[C@H]([C@@H](C)CC)NC(=O)[C@H](Cc2cn(OC)c3ccccc23)NC1=O
inactive: [9]
active: [1] 13.9 µM | [2] 4.72 µM | [3] 0.841 µM | [4] 3.75 µM | [5] 0.668 µM | [6] 0.53 µM | [7] 16.7 µM | [8] 6.66 µM

CC[C@@H]1CN2CC[C@@]3(O)C(=Nc4cccc(OC)c43)[C@@H]2C[C@@H]1/C(=C\OC)C(=O)OC
inactive: [1] | [2] | [3] | [4] | [5] | [6] | [7] | [8] | [9]

Cc1nc(N)sc1CCN
inactive: [10] > 46 µM | [11] | [12] | [13] | [14] | [15]

O=C1Nc2ccccc2C2(CCN(CCc3ccc(C(F)(F)F)cc3)CC2)O1
inactive: [15]
active: [16] 7.94 µM

Oc1ccc2c3c1O[C@H]1c4oc5ccccc5c4C[C@]4(O)[C@H](C2)N(CC2CC2)CC[C@@]314
inactive: [17] | [10] > 46 µM | [18] > 46 µM | [11] | [12] | [16] | [14] | [15]

C=C(C)CN1CC[C@@]23c4c5ccc(O)c4O[C@H]2c2[nH]c4ccccc4c2C[C@]3(O)[C@@H]1C5
inactive: [17] | [10] > 46 µM | [11] | [12] | [16] | [14] | [15]

CC(C)C[C@H]1C(=O)N2CCCC2[C@]2(O)O[C@](NC(=O)[C@@H]3C=C4c5cccc6[nH]cc(c56)CC4N(C)C3)(C(C)C)C(=O)N12 (stereo partly specified)
inactive: [16] | [15]

O=C(Cc1ccc(Cl)c(Cl)c1)N1CCCC[C@H]1CN1CCCC1
inactive: [17] | [10] > 46 µM | [11] | [12] | [16] | [14] | [15]

N#CC(C#N)=Cc1ccc([N+](=O)[O-])c(O)c1
active: [17] 31.6 µM
inactive: [10] > 46 µM | [11] | [12] | [16] | [15]

C[C@@H](N)Cn1ccc2cc(F)c(Cl)cc21
inactive: [10] > 46 µM | [11] | [12] | [16] | [13] | [14] | [15]
active: [17] 0.0501 µM

CC(C)(O)[C@@H]1[C@H]2OC(=O)[C@@H]1[C@]1(O)C[C@H]3O[C@]34C(=O)O[C@H]2[C@@]14C (tested in a mixture with another compound)
inactive: [10] > 46 µM | [13] | [14] | [15]

O[C@H]1[C@H](O)[C@@H](O)CN2CC[C@H](O)[C@H]12
inactive: [15]

COC(=O)C1=C2Nc3ccccc3[C@@]23CCN2CC(C(C)=O)C1C[C@H]23 (stereo partly specified)
active: [1] 55.3 µM | [3] 9.43 µM
inactive: [2] | [4] | [5] | [6] | [7] | [8] | [9]

O=C(c1ccccc1O)c1[nH]c(Cl)c(Cl)c1-n1c(C(=O)c2ccccc2O)cc(Cl)c1Cl
active: [1] 2.47 µM | [2] 5.94 µM | [3] 1.33 µM | [4] 2.11 µM | [5] 2.11 µM | [6] 6.68 µM | [7] 2.11 µM | [8] 13.3 µM
inactive: [9]

CCCCC[C@@H]1OC(=O)[C@@H](C)N(C)C(=O)[C@H](CCCCC)OC(=O)C(C)N(C)C(=O)[C@H](CCCCC)OC(=O)[C@@H](C)N(C)C(=O)[C@H](CCCCC)OC(=O)C(C)N(C)C1=O (stereo partly specified)
active: [1] 11 µM | [2] 8.38 µM | [3] 6.68 µM | [4] 3.34 µM | [5] 8.41 µM | [6] 14.9 µM | [7] 9.41 µM | [8] 16.7 µM
inactive: [9]

CNCCc1ccccc1
inactive: [1] | [2] | [3] | [4] | [5] | [6] | [7] | [8] | [9]

CCC[C@H]1CC[C@H]2[C@H](C)CCC[C@H]2N1
inactive: [1] | [2] | [3] | [4] | [5] | [6] | [7] | [8] | [9]

CC(=O)N[C@H]1CCN2CCC[C@H]12
inactive: [1] | [2] | [3] | [4] | [5] | [6] | [7] | [8] | [9]

NC(=NCc1ccc(Cl)cc1)SCCCc1cnc[nH]1
inactive: [10] > 46 µM | [11] | [16] | [14] | [15]
